The whole screen tested about 5,500 compounds, of which about 2,000 (36%) were called active. Roughly 18% stayed inconclusive and do not appear here. No stated cut-off is given here; in the data, active means normalized growth mostly below about 0.91 (no sharp cut-off); inconclusive means no clear call, values can overlap the other calls; inactive means mostly above about 0.92. This is one part of the list.
Experiment: chemical genetic growth profiling, strain panel (AID 1159580);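 further: tested at 20 µM; growth read once vehicle control cultures reached saturation at 30 °C; 1 = growth at the plate median or of vehicle wells; lower values mean less growth of the strain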
Settings: growth OD

Measured: normalized growth

C=CC(C1=CC(=O)C(OC)=CC1=O)c1ccccc1 (configuration not stated)
active: S. cerevisiae deletion strains, locus YJR075W, strain HOC1, active compounds read low 0.88 | S. cerevisiae deletion strains, locus YKL160W, strain elf1, active compounds read low 0.79 | S. cerevisiae deletion strains, locus YKL190W, strain CNB1, active compounds read low 0.866 | S. cerevisiae deletion strains, locus YKR001C, strain vps1, active compounds read low 0.774 | S. cerevisiae deletion strains, locus YLL001W, strain dnm1, active compounds read low 0.885 | S. cerevisiae deletion strains, locus YLL026W, active compounds read low 0.85 | S. cerevisiae deletion strains, locus YLR027C, strain aat2, active compounds read low 0.808 | S. cerevisiae deletion strains, locus YLR039C, strain RIC1, active compounds read low 0.519 | S. cerevisiae deletion strains, locus YLR113W, strain HOG1, active compounds read low 0.663 | S. cerevisiae deletion strains, locus YLR221C, strain rsa3, active compounds read low 0.734 | S. cerevisiae deletion strains, locus YLR258W, strain gsy2, active compounds read low 0.875 | S. cerevisiae deletion strains, locus YLR262C, strain YPT6 (second series), active compounds read low 0.518 | S. cerevisiae deletion strains, locus YLR262C, strain YPT6, active compounds read low 0.405 | S. cerevisiae deletion strains, locus YLR320W, strain mms22, active compounds read low 0.379 | S. cerevisiae deletion strains, locus YLR330W, strain CHS5, active compounds read low 0.912 | S. cerevisiae deletion strains, locus YLR342W, strain FKS1 (second series), active compounds read low 0.603 | S. cerevisiae deletion strains, locus YLR342W, strain FKS1, active compounds read low 0.79 | S. cerevisiae deletion strains, locus YLR418C, strain cdc73, active compounds read low 0.774 | S. cerevisiae deletion strains, locus YML032C, strain rad52, active compounds read low 0.883 | S. cerevisiae deletion strains, locus YML120C, strain ndi1, active compounds read low 0.864 | S. cerevisiae deletion strains, locus YMR125W, strain sto1, active compounds read low 0.852 | S. cerevisiae deletion strains, locus YMR205C, strain PFK2, active compounds read low 0.784 | S. cerevisiae deletion strains, locus YMR223W, strain ubp8, active compounds read low 0.84 | S. cerevisiae deletion strains, locus YNL071W, strain lat1, active compounds read low 0.213 | S. cerevisiae deletion strains, locus YNL209W, strain ssb2, active compounds read low 0.908 | S. cerevisiae deletion strains, locus YNL233W, strain BNI4, active compounds read low 0.808 | S. cerevisiae deletion strains, locus YNL248C, strain rpa49, active compounds read low 0.842 | S. cerevisiae deletion strains, locus YNL307C, strain MCK1, active compounds read low 0.302 | S. cerevisiae deletion strains, locus YOL147C, strain pex11, active compounds read low 0.926 | S. cerevisiae deletion strains, locus YOR070C, strain gyp1, active compounds read low 0.79 | S. cerevisiae deletion strains, locus YOR106W, strain vam3, active compounds read low 0.739 | S. cerevisiae deletion strains, locus YOR184W, strain ser1, active compounds read low 0.536 | S. cerevisiae deletion strains, locus YOR231W, strain MKK1, active compounds read low 0.853 | S. cerevisiae deletion strains, locus YOR270C, strain vph1, active compounds read low 0.761 | S. cerevisiae deletion strains, locus YPL051W, strain arl3, active compounds read low 0.737 | S. cerevisiae deletion strains, locus YPL078C, strain atp4, active compounds read low 0.868 | S. cerevisiae deletion strains, locus YPL240C, strain hsp82, active compounds read low 0.904 | S. cerevisiae deletion strains, locus YPL256C, strain CLN2, active compounds read low 0.75 | S. cerevisiae deletion strains, locus YPR163C, strain tif3, active compounds read low 0.766 | S. cerevisiae deletion strains, strain wtn01, active compounds read low 0.846 | S. cerevisiae strains, strain wild type, active compounds read low 0.805
inactive: S. cerevisiae deletion strains, locus YKL009W, strain mrt4, active compounds read low 0.905 | S. cerevisiae deletion strains, locus YKL068W, active compounds read low 0.977 | S. cerevisiae deletion strains, locus YKL085W, strain MDH1 (second series), active compounds read low 0.954 | S. cerevisiae deletion strains, locus YKL085W, strain MDH1, active compounds read low 0.954 | S. cerevisiae deletion strains, locus YKR026C, strain gcn3, active compounds read low 0.987 | S. cerevisiae deletion strains, locus YKR091W, strain srl3, active compounds read low 0.995 | S. cerevisiae deletion strains, locus YLL041C, strain sdh2, active compounds read low 0.978 | S. cerevisiae deletion strains, locus YLR058C, strain SHM2, active compounds read low 0.953 | S. cerevisiae deletion strains, locus YLR102C, strain apc9, active compounds read low 0.949 | S. cerevisiae deletion strains, locus YLR268W, strain sec22, active compounds read low 0.888 | S. cerevisiae deletion strains, locus YLR357W, strain rsc2, active compounds read low 1.04 | S. cerevisiae deletion strains, locus YLR370C, strain arc18, active compounds read low 0.949 | S. cerevisiae deletion strains, locus YLR371W, strain rom2, active compounds read low 0.937 | S. cerevisiae deletion strains, locus YLR384C, strain iki3, active compounds read low 0.978 | S. cerevisiae deletion strains, locus YML016C, strain PPZ1, active compounds read low 0.959 | S. cerevisiae deletion strains, locus YML124C, strain tub3, active compounds read low 0.963 | S. cerevisiae deletion strains, locus YMR058W, strain fet3, active compounds read low 0.921 | S. cerevisiae deletion strains, locus YMR078C, strain ctf18, active compounds read low 0.928 | S. cerevisiae deletion strains, locus YMR129W, active compounds read low 0.988 | S. cerevisiae deletion strains, locus YMR231W, strain pep5, active compounds read low 1.01 | S. cerevisiae deletion strains, locus YMR263W, strain SAP30, active compounds read low 0.926 | S. cerevisiae deletion strains, locus YMR307W, strain GAS1, active compounds read low 0.864 | S. cerevisiae deletion strains, locus YNL067W, strain RPL9B, active compounds read low 0.873 | S. cerevisiae deletion strains, locus YNL128W, strain TEP1, active compounds read low 0.906 | S. cerevisiae deletion strains, locus YNL153C, strain GIM3, active compounds read low 0.972 | S. cerevisiae deletion strains, locus YNL183C, strain NPR1, active compounds read low 0.871 | S. cerevisiae deletion strains, locus YNL250W, strain rad50, active compounds read low 0.956 | S. cerevisiae deletion strains, locus YNL271C, strain bni1, active compounds read low 0.958 | S. cerevisiae deletion strains, locus YNL298W, strain CLA4, active compounds read low 0.919 | S. cerevisiae deletion strains, locus YNL322C, strain KRE1 (second series), active compounds read low 0.969 | S. cerevisiae deletion strains, locus YNL322C, strain KRE1, active compounds read low 0.928 | S. cerevisiae deletion strains, locus YNR049C, strain mso1, active compounds read low 0.992 | S. cerevisiae deletion strains, locus YNR052C, strain pop2, active compounds read low 0.954 | S. cerevisiae deletion strains, locus YOL006C, strain TOP1, active compounds read low 0.69 | S. cerevisiae deletion strains, locus YOL012C, strain htz1 0.631 | S. cerevisiae deletion strains, locus YOR001W, strain rrp6, active compounds read low 0.943 | S. cerevisiae deletion strains, locus YOR061W, strain CKA2, active compounds read low 0.956 | S. cerevisiae deletion strains, locus YOR069W, strain VPS5, active compounds read low 0.958 | S. cerevisiae deletion strains, locus YOR080W, strain dia2, active compounds read low 0.996 | S. cerevisiae deletion strains, locus YOR083W, strain WHI5, active compounds read low 0.905 | S. cerevisiae deletion strains, locus YOR136W, strain idh2, active compounds read low 0.942 | S. cerevisiae deletion strains, locus YOR144C, strain elg1, active compounds read low 0.973 | S. cerevisiae deletion strains, locus YOR265W, strain rbl2, active compounds read low 0.93 | S. cerevisiae deletion strains, locus YOR290C, strain snf2, active compounds read low 0.89 | S. cerevisiae deletion strains, locus YOR316C, strain cot1, active compounds read low 0.96 | S. cerevisiae deletion strains, locus YPL055C, strain LGE1, active compounds read low 0.816 | S. cerevisiae deletion strains, locus YPL106C, strain sse1, active compounds read low 1.03 | S. cerevisiae deletion strains, locus YPL241C, strain CIN2, active compounds read low 0.962 | S. cerevisiae deletion strains, locus YPR119W, strain clb2, active compounds read low 0.966 | S. cerevisiae deletion strains, locus YPR141C, strain kar3, active compounds read low 0.971 | S. cerevisiae deletion strains, locus YPR167C, strain met16, active compounds read low 0.959
